Only some compounds are listed: those with a hit (about 2.3% of all), similar ones and a draw of the others.
PLC-gamma1 inh – PLC-gamma1 enzyme inhibitors, primary screen, biochemical, fluorescence, purified enzyme | 1-phosphatidylinositol 4,5-bisphosphate phosphodiesterase gamma-1 (Homo sapiens), P19174 | fluorogenic substrate | inhibition, % at 12.2 µM | hit rate 0.84% among 370,000 | AID 720700, 2013; in the data active = inhibition above about 9.5%
MBD2 inh – inhibitors of MBD2 binding to methylated DNA, primary screen, biochemical, TR-FRET, DNA-binding domain, human; Methyl-CpG-binding domain protein 2 (Homo sapiens), Q9UBB5; MBD2 binding to methylated oligonucleotide; inhibition, % at 4.4 µM; hit rate 0.31% among 370,000; in the data active = inhibition above about 13%
PLC-beta3 inh – human PLC-beta3 inhibitors, primary screen, biochemical, fluorescence; inhibition, % at 12.2 µM; hit rate 0.18% among 370,000; Purified PLC-beta3, fluorogenic substrate; 1-phosphatidylinositol 4,5-bisphosphate phosphodiesterase beta-3 (Homo sapiens), Q01970; in the data active = inhibition above about 11%;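 note: 0% = median of compound wells on plate and 100% = full blocker control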
UHRF1 MBD2 ctr – UHRF1 methylated DNA binding inhibitors, primary screen, counter-screen for MBD2 inhibitor project, biochemical, TR-FRET, human UHRF1, single concentration. E3 ubiquitin-protein ligase UHRF1 (Homo sapiens), Q96T88. UHRF1 binding to methylated oligo. inhibition, % at 4.4 µM. hit rate 0.75% among 370,000; in the data active = inhibition above about 21%;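 note: UHRF1 SRA domain binding a hemimethylated CpG hairpin DNA probe; 0% = median of test compound wells and 100% = reference inhibitor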
Target sequence (Q96T88 whole entry, looked up, the tested form may be a part): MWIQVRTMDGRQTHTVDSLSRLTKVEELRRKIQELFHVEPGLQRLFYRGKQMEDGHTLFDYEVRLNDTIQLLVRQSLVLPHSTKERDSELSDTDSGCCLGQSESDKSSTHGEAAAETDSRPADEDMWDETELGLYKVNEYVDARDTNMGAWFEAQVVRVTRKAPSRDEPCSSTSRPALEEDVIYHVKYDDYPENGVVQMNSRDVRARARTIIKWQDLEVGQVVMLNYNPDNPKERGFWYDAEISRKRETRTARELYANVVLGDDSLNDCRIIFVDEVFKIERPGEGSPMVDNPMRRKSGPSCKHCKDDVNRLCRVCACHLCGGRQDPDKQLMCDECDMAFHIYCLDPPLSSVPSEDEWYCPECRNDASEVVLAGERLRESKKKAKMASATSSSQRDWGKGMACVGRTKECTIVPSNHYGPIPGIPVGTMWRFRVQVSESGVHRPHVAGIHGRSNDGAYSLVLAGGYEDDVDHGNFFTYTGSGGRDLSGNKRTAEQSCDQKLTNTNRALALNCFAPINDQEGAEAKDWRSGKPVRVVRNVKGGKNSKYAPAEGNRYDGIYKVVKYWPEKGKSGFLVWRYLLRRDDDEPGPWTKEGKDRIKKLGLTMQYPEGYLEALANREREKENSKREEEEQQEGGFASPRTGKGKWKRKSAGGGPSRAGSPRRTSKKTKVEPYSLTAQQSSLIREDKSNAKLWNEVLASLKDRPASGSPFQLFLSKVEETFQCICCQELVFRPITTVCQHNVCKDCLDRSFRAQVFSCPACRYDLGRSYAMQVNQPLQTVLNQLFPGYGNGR
LEDGF integ inh – blockers of LEDGF/p75-dependent integrase strand transfer – biochemical, TR-FRET, high throughput, primary screen; TR-FRET IN-LEDGF/p75 DNA integration, Eu/Cy5; HIV-1 integrase (with human LEDGF/p75); inhibition, % at 3.7 µM; AID 743269, 2014; hit rate 0.64% among 370,000;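 active = inhibition above the screen-wide mean plus 3 SD, cut at about 13% in these data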;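 note: signal is the Cy5 over europium emission ratio at 671 and 618 nm; 0% = plate median of compound wells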
UHRF1 ctr MBD2 – UHRF1 methylated DNA binding inhibitors, counter-screen for MBD2 inhibitor project, biochemical, TR-FRET, human UHRF1; shares compounds with MBD2 inh; inhibition, % at 4.4 µM; UHRF1 binding to methylated oligonucleotide; hit rate 25% among 1,000; in the data active = inhibition above about 21%;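 note: UHRF1 SRA domain binding a labeled hemimethylated CpG hairpin DNA; 0% = vehicle only and 100% = reference inhibitor with vehicle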
MBD2 confirm – inhibitors of MBD2 binding to methylated DNA, confirmation, biochemical, TR-FRET, DNA-binding domain, human. AID 720531, 2013. shares compounds with MBD2 inh. hit rate 26% among 1,000. inhibition, % at 4.4 µM. TR-FRET MBD2-DBD binding to methylated oligonucleotide
PLCgamma1 ctr – PLC-gamma1 enzyme inhibitors, counter-screen for PLC-beta3 inhibitor project, biochemical, fluorescence; shares compounds with PLC-gamma1 inh; purified PLC-gamma1, fluorogenic substrate; inhibition, % at 12.3 µM; hit rate 3.1% among 3,300; AID 743258, 2014; in the data active = inhibition above about 9.5%
PLCb3 confirm – PLC-beta3 inhibitor confirmation, biochemical, fluorescence, purified enzyme. shares compounds with PLC-gamma1 inh. fluorogenic substrate fluorescence. inhibition, % at 12.3 µM. hit rate 1% among 3,300. AID 743261, 2014; in the data active = inhibition above about 11%
IN multimer up – HIV-1 IN multimer formation enhancers, counter-screen for LEDGF/p75 integration inhibitor project, biochemical, TR-FRET. shares compounds with LEDGF integ inh. TR-FRET HIV-1 integrase multimerization. activation, % at 7.7 µM. hit rate 17% among 2,000. AID 1053131, 2014; in the data active = activation above about 8.9%
TR-FRET interf – TR-FRET optical interference artefacts, confirmation, artefact control for LEDGF/p75-dependent integration inhibitor project, biochemical, HIV-1 IN multimerization | shares compounds with LEDGF integ inh | TR-FRET optical interference counterscreen | inhibition, % at 7.7 µM | 2,000 tested, under 10 active | AID 1053135, 2014;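 active = inhibition above the mean over all tested compounds plus 3 SD, which no compound reached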;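 note: 0% = integrase with antibodies and DMSO and 100% = antibodies without integrase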
LEDGF integ conf – inhibitors of HIV-1 IN-LEDGF/p75 DNA integration, confirmation, biochemical, TR-FRET | shares compounds with LEDGF integ inh | TR-FRET LEDGF/p75-dependent HIV-1 integration | inhibition, % at 3.7 µM | hit rate 36% among 2,000 | AID 1053136, 2014
* hit, by the source's call. Cut-off read from the data, not from the text of the source, unless noted: active = inhibition above about 14%; inactive = the rest.

For N/C(=N\N=C/c1ccc(-c2ccc(O)c(C(=O)O)c2)o1)N[N+](=O)[O-] the results were PLC-gamma1 inh -346.7, MBD2 inh 48.1*, PLC-beta3 inh -449.2, UHRF1 MBD2 ctr 81.6*, LEDGF integ inh 30.3*, UHRF1 ctr MBD2 54.8*, MBD2 confirm 18.4*, IN multimer up 35.1*, TR-FRET interf -125.2 and LEDGF integ conf 25.4*.
Screening CCCCN(Cc1ccccc1)C1CCN(CCc2ccccc2)CC1 returned PLC-gamma1 inh 12.9*, MBD2 inh -1.0, PLC-beta3 inh 7.8, UHRF1 MBD2 ctr 16.2, LEDGF integ inh 5.3, PLCgamma1 ctr -3.2 and PLCb3 confirm -1.1.
For CC1(C)CC(=O)CC(C)(C)N1O the results were PLC-gamma1 inh 11.5*, MBD2 inh 0.3, PLC-beta3 inh 6.2, UHRF1 MBD2 ctr 2.3, LEDGF integ inh 4.2, PLCgamma1 ctr -5.4 and PLCb3 confirm -1.2.
`CC(c1ccccc1)n1cc(C(=O)NC2CCCC2)nn1` (configuration not stated) gave PLC-gamma1 inh 1.3, MBD2 inh -6.6, PLC-beta3 inh -0.3, UHRF1 MBD2 ctr -2.9 and LEDGF integ inh -0.5.
`Cc1ccc(N2C(=O)NC(=O)/C(=C/c3cnn(-c4ccc(C)cc4)c3)C2=O)cc1` gave PLC-gamma1 inh 0.3, MBD2 inh -7.0, PLC-beta3 inh -5.0, UHRF1 MBD2 ctr -0.5 and LEDGF integ inh 1.1.
For Cc1cccc(OCC(=O)N2CCN(Cc3ccc4c(c3)OCO4)CC2)c1 the results were PLC-gamma1 inh 1.3, MBD2 inh -3.2, PLC-beta3 inh 2.2, UHRF1 MBD2 ctr 6.8 and LEDGF integ inh 0.9.
Screening CCCCN1C(=O)/C(=C\c2ccco2)C(=O)N(CCc2ccccc2)C1=O returned PLC-gamma1 inh -0.7, MBD2 inh -0.9, PLC-beta3 inh -5.0, UHRF1 MBD2 ctr -3.8 and LEDGF integ inh -0.1.
CN1C(=O)C(c2ccccc2)C(=O)N(C)C1=O was read as PLC-gamma1 inh 4.8, MBD2 inh -2.4, PLC-beta3 inh -0.5, UHRF1 MBD2 ctr 2.3 and LEDGF integ inh -0.9.
For Cc1ccc(N2C(=O)NC(=O)/C(=C/c3ccoc3)C2=O)cc1 the results were PLC-gamma1 inh -13.8, MBD2 inh 33.2*, PLC-beta3 inh -19.6, UHRF1 MBD2 ctr 63.2*, LEDGF integ inh 30.4*, UHRF1 ctr MBD2 85.8*, MBD2 confirm 53.7*, IN multimer up 9.2*, TR-FRET interf -46.3 and LEDGF integ conf 57.5*.
For N#Cc1ccc(NC(=S)N2Cc3cc(Br)ccc3-n3nncc3C2)cc1 the results were PLC-gamma1 inh 1.0, MBD2 inh -2.8, PLC-beta3 inh 3.1, UHRF1 MBD2 ctr 0.8 and LEDGF integ inh -2.0.
c1ccc(CCN2CCC3CCNC3C2)cc1 (configuration not stated) was read as PLC-gamma1 inh 1.9, MBD2 inh 2.6, PLC-beta3 inh 2.2, UHRF1 MBD2 ctr 1.3 and LEDGF integ inh 6.6.
`OC1CN2CCC(O)C2C(O)C1O` (configuration not stated) gave PLC-gamma1 inh 4.3, MBD2 inh 2.7, PLC-beta3 inh 5.6, UHRF1 MBD2 ctr -3.2 and LEDGF integ inh 0.7.
NCC(O)c1cc(O)c(O)cc1F (configuration not stated) was read as PLC-gamma1 inh -1.1, MBD2 inh 13.7*, PLC-beta3 inh -1.9, UHRF1 MBD2 ctr 27.3*, LEDGF integ inh 49.3*, UHRF1 ctr MBD2 13.7, MBD2 confirm 4.3, IN multimer up 12.1*, TR-FRET interf -60.9 and LEDGF integ conf -5.0.
Screening CCC(=NCc1ccco1)c1c(O)n(C)c(=O)n(C)c1=O returned PLC-gamma1 inh 1.5, MBD2 inh 3.6, PLC-beta3 inh -8.3, UHRF1 MBD2 ctr 2.2 and LEDGF integ inh -4.7.
Cc1cccc(OCC(=O)N2CCN(Cc3ccncc3)CC2)c1 was read as PLC-gamma1 inh 12.7*, MBD2 inh -1.5, PLC-beta3 inh 3.9, UHRF1 MBD2 ctr 6.9, LEDGF integ inh 8.2, PLCgamma1 ctr -3.1 and PLCb3 confirm -1.6.
CC(=O)CC(=O)C1C(=O)N(C)C(=O)N(C)C1=O was read as PLC-gamma1 inh 11.3*, MBD2 inh 1.1, PLC-beta3 inh 3.3, UHRF1 MBD2 ctr 5.8, LEDGF integ inh 8.0, PLCgamma1 ctr -2.5 and PLCb3 confirm 1.2.
For CCCCN1C(=O)/C(=C/C=C/c2ccco2)C(=O)NC1=S the results were PLC-gamma1 inh -38.1, MBD2 inh 28.9*, PLC-beta3 inh -54.0, UHRF1 MBD2 ctr 83.0*, LEDGF integ inh 56.3*, UHRF1 ctr MBD2 47.6*, MBD2 confirm 19.3*, IN multimer up 3.4, TR-FRET interf -17.1 and LEDGF integ conf 73.5*.
`CC(=NCc1ccco1)c1c(O)n(C)c(=O)n(C)c1=O` gave PLC-gamma1 inh 10.1*, MBD2 inh -0.3, PLC-beta3 inh 4.1, UHRF1 MBD2 ctr -0.2, LEDGF integ inh 2.9, PLCgamma1 ctr -2.3 and PLCb3 confirm -1.1.
